From PubChem
DT40 TDP1 CPT: DT40-hTDP1 cell growth loss with CPT; chicken DT40 Tdp1-/-;hTDP1 cells + 20 nM CPT, ATP luminescence, 48 h; Potency, µM (titrated, usually from 46.2 µM), without a hit: at the top dose activity change, negative = growth inhibition, usual class: inhibitors; 12% of 420,000 active; further: nearly all actives have a fitted effect of over 55% in size
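Cell growth measured by CellTiter-Glo luminescence after a minimum 48 h, 37 C compound exposure with 20 nM CPT in Tdp1-knockout DT40 cells stably expressing hTDP1, seeded 400/well; qHTS titration format.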
HT1080 IDH1KD tx: HT-1080 IDH1 knockdown cell toxicity (counter line) | Potency, µM (top dose mostly 46.1 µM), without a hit: at the highest dose activity, negative = toxicity, most hits filed as cytotoxic | 2% of 360,000 active | HT-1080 IDH1 knockdown viability, ATP luminescence, 48 h;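 further: 0% = DMSO wells and -100% = cell-free medium wells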
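Luminescent ATP read-out (CellTiter-Glo, 10 min at room temperature) after 48 h compound exposure at 37 °C gave viability of IDH1-knockdown HT-1080 cells. Activity was normalised to DMSO and cell-free wells, then fitted as concentration-response curves.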
DT40 TDP1 no CPT: qHTS for Inhibitors of human tyrosyl-DNA phosphodiesterase 1 (TDP1): qHTS in cells in absence of CPT; DT40 Tdp1-/- hTDP1 cells, no CPT, ATP luminescence, 48 h; Potency, µM (highest dose often 46.2 µM), for the others: at the highest dose activity change, negative = growth inhibition, most hits filed as inhibitors; 15% of 420,000 active; AID 686978, 2013; further: nearly all actives have a fitted effect of over 55% in size
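No-CPT arm: Tdp1-/-;hTDP1 DT40 cells (400/well) plus compounds, incubated ≥48 hr at 37 °C. Readout CellTiter-Glo luminescence.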
KB-3-1 cytotox: KB-3-1 parental cell cytotoxicity; KB-3-1 viability, CellTiter-Glo ATP luminescence, 72 h; Potency, µM (highest dose often 46.1 µM), actives largely listed as cytotoxic; 1.4% of 400,000 active; AID 1347075; further: nearly all actives have a fitted effect of over 60% in size
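KB-3-1 parental drug-naive adenocarcinoma cells in DMEM/10% FBS, incubated 72 h at 37 C with pin-transferred compounds across a concentration series. Viability by CellTiter-Glo luminescence; concentration-response curves fitted after normalization.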
HT1080NT lethal: kills 2HG-producing HT-1080-NT fibrosarcoma cells | AID 686970 | HT-1080-NT fibrosarcoma viability, CellTiter-Glo ATP luminescence, 48 h | Potency, µM (highest dose often 46.1 µM), without a hit: at the highest dose activity, negative = less viability, most hits filed as cytotoxic | 1.6% of 360,000 active;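 further: NT is the 2HG producing partner of a matched IDH1 knockdown line; 0% = DMSO-treated cells and -100% = media-only wells without cells; nearly all actives have a fitted effect of over 55% in size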
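Compounds were tested in concentration-response format on HT-1080-NT cells for 48 hours at 37 degrees C. Cell viability came from CellTiter-Glo luminescence; curves were classified by r2, response magnitude and activity.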
KB-V1 MDR tox: kills drug-selected multidrug resistant KB-V1 cells; KB-V1 MDR cells viability, CellTiter-Glo, 72 h; Potency, µM (doses to about 46.1 µM), actives largely listed as cytotoxic; 3.4% of 400,000 active; AID 1347076; further: nearly all actives have a fitted effect of over 60% in size
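qHTS viability screen in drug-selected KB-V1 MDR cells: 72 h compound treatment at 37 degrees C, ATP luminescence end point.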
The depositor's hits bear a star; i = inactive; ? = inconclusive; nt = no result given. Sampled rows, rich in hits. Any-hit rate of the full collection: about 19%. The call rests on the fitted dose curve; in most records, active means well fitted curve in the direction sought with a large enough effect; inconclusive means small, poorly fitted or top-dose-only effect, or another doubt; inactive means no such curve, though single readings can be large; an effect the other way counts as inactive or inconclusive. Unless noted, on the % scale 0 is the no-effect control and ±100 the full control effect; potency means the concentration at half of the fitted maximal effect.

SMILES	DT40 TDP1 CPT	HT1080 IDH1KD tx	DT40 TDP1 no CPT	KB-3-1 cytotox	HT1080NT lethal	KB-V1 MDR tox
CCCCN(CCCC)CCNC(=O)c1cn(CC)c2ccc(S(=O)(=O)N(C)C3CCCCC3)cc2c1=O	4.6µM*	0%	6.5µM*	i	2%	i
O=C(NCc1ccc2c(c1)OCO2)NC12CC3CC(CC(C3)C1)C2	21µM*	-3%	18µM*	i	-20%	i
COc1cc(O)c(C(CCN2CCOCC2)c2ccc(N(C)C)cc2)c(OC)c1 (configuration not stated)	15µM*	-2%	?	i	-9%	i
COC(=O)c1ccc(NC2(C#N)C(=O)Nc3ccccc32)cc1 (configuration not stated)	?	-9%	23µM*	i	-22%	i
Cc1ccc(-c2cc3c(nn2)-c2ccccc2C3=O)cc1	16µM*	?	23µM*	i	?	?
CCOc1ccc(Nc2oc(-c3ccc(COc4ccc(C)cc4)o3)nc2C#N)cc1	?	nt	?	i	nt	i
NNC(=O)c1ccc(C(=O)N(c2ccccc2)c2ccccc2)cc1	?	nt	?	i	nt	i
COc1ccc(OCCOc2ccc(S(=O)(=O)N3CCCC3)cc2[N+](=O)[O-])cc1	?	-1%	?	?	-2%	15µM*
COc1ccccc1-c1csc(NC(=O)c2cc(-c3cccs3)nc3ccccc23)n1	-21%	12%	-27%	i	5%	i
COc1ccc(CN(C)C(=O)c2cc(-c3ccccc3)nc3ccc(C)cc23)c(OC)c1OC	18µM*	-6%	16µM*	i	-7%	?
COc1ccc(NC(=O)c2cc(C3CC3)nc3c2c(C)nn3-c2ccc(C)cc2)cc1OC	?	nt	?	i	nt	i
CCCCC[C@@H](C)N1C[C@@H](COCc2ccccc2)Oc2cc(N3CC[C@H](N(C)C)C3)ccc2S1(=O)=O	?	?	18µM*	?	21µM*	?
CC1(C(=O)Nc2ccc3[nH]ncc3c2)CCN1C(=O)C1(c2ccccc2)CC1 (configuration not stated)	8.2µM*	-4%	-17%	i	-10%	?
Clc1cccc[n+]1CCCCCC[n+]1ccccc1Cl	35µM*	nt	-98%	i	nt	i
